In the library only some 12% were active in any assay of this set; here they are far more common.
G9a block – inhibitors of human histone lysine methyltransferase G9a; actives 8.8% (n = 350,000); Q96KQ7; Potency, µM (top dose mostly 102 µM), for inactives: top-dose activity, negative = inhibition, actives largely listed as inhibitors; G9a H3K9 monomethylation, AlphaScreen, 2 h; further: potency means the concentration at half of the fitted maximal effect; on the % scale 0 is the no-effect control and ±100 the full control effect; nearly all actives have a fitted effect of over 75% in size
Target sequence (Q96KQ7 913-1193 limits assumed): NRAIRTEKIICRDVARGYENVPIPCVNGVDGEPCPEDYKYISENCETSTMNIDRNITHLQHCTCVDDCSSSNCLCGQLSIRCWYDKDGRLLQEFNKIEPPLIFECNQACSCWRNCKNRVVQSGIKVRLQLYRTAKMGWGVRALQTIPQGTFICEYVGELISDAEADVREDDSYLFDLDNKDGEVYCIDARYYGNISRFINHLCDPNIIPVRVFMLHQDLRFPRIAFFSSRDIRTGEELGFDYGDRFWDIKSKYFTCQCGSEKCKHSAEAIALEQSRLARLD
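Step 1: enzyme (final 20 nM) with compound, 15 min RT. Step 2: substrate peptide 500 nM and SAM 20 uM, 2 h RT. Step 3: anti-H3K9me1 antibody and AlphaScreen beads, 10 min, then plate read.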
BAZ2B block – BAZ2B (human) inhibition. actives 4.4% (n = 360,000). AlphaScreen BAZ2B-H3K14Ac peptide displacement. Potency, µM (series often up to 114 µM), for inactives: at the highest dose activity change, negative = inhibition, hits mostly inhibitors. AID 504333; further: potency means the concentration at half of the fitted maximal effect; on the % scale 0 is the no-effect control and ±100 the full control effect; nearly all actives have a fitted effect of over 60% in size
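AlphaScreen displacement: compounds (up to 110uM) incubated 30 min at room temperature with a preformed 50 nM BAZ2B/50 nM biotinylated H3K14Ac peptide complex in PBS pH 7.4 with Tween-20. Donor and acceptor beads at 10 ug/mL final added, 20 min light-protected before reading.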
JMJD2A Tudor – JMJD2A Tudor domain (human) inhibition. actives 4.4% (n = 390,000). O75164. AlphaScreen JMJD2A-Tudor / H3K4me3 peptide binding. Potency, µM (series often up to 114 µM), for inactives: top-dose activity change, negative = inhibition, hits mostly inhibitors; further: potency means the concentration at half of the fitted maximal effect; on the % scale 0 is the no-effect control and ±100 the full control effect; nearly all actives have a fitted effect of over 50% in size
HP1b chromo inh – HP1-beta chromodomain-methylated histone interaction inhibition; actives 0.56% (n = 390,000); Potency, µM (highest dose often 114 µM), inactives show at the top dose activity change, negative = inhibition, actives largely listed as inhibitors; AID 540317; AlphaScreen HP1-beta / biotin-H3K9me3 peptide binding; P83916; further: potency means the concentration at half of the fitted maximal effect; nearly all actives have a fitted effect of over 70% in size
Target sequence (P83916 whole entry, looked up): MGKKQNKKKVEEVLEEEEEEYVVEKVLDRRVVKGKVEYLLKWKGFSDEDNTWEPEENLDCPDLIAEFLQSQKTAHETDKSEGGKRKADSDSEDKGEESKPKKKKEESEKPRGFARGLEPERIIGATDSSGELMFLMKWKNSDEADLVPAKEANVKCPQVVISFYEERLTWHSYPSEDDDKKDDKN
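Compound inhibition of the preformed complex between 50 nM HP1-beta and 50 nM biotinylated H3K9me3 peptide was read by AlphaScreen. Buffer was PBS pH 7.4 with 0.01% Tween-20. Incubations ran 30 min at room temperature, with 10 ug/mL donor/acceptor beads.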
PLK1 PBD block – blocks phosphopeptide binding to human PLK1 polo-box domain; Potency, µM, inactives show max response, negative = inhibition, actives largely listed as inhibitors; actives 2.8% (n = 360,000); AID 720504; Plk1 PBD binding of FITC phosphopeptide, fluorescence polarization; further: potency means the concentration at half of the fitted maximal effect; series mostly up to about 57 µM; on the % scale 0 is the no-effect control and ±100 the full control effect; nearly all actives have a fitted effect of over 65% in size
PI5P4K alpha inh – blocks human PI5P4K alpha kinase activity. P48426. PI5P4Kalpha enzyme, ADP-Glo luminescence, 60 min; hits give low values. max response, %. actives 1.2% (n = 330,000). AID 652105; active means max response of -50% or lower; inconclusive means between -30% and -50%; inactive means -30% or higher; further: value at the top dose of about 77 µM; on the % scale 0 is the no-effect control and ±100 the full control effect
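Human PI5P4Kalpha with substrate in 0.038 M HEPES pH 7.4, 0.28 mM EGTA, 0.1% CHAPS, 5% DMSO; reaction started with 5 microM ATP (final), 60 min at room temperature. ADP formed read by ADP-Glo luminescence.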
* marks the source's active call; other numbers are inactive results; ? = inconclusive; · = no result shown; [ ] = remark or other dose. Unless noted, the call rests on the fitted dose curve; in most records, active means well fitted curve in the direction sought with a large enough effect; inconclusive means small, poorly fitted or top-dose-only effect, or another doubt; inactive means no such curve, though single readings can be large; an effect the other way counts as inactive or inconclusive.

SMILES	G9a block	BAZ2B block	JMJD2A Tudor	HP1b chromo inh	PLK1 PBD block	PI5P4K alpha inh
OCCC#Cc1c(-c2ccsc2)sc2ccccc12	11.2µM*	-4.3%	-14.5%	18.4%	-16.3%	38.9
COc1cc2c(cc1OC)CN(Cc1cc(=O)n3c(-c4ccccc4)csc3n1)CC2	25.1µM*	-3.8%	-20.4%	32.4%	-3.1%	8.3
COc1ccc(CCNC(=O)CSc2ccsc2[N+](=O)[O-])c(OC)c1	?	-29.1%	-28.9%	20.6%	-17.9%	-57.2*
CNC(=O)c1csc(-c2cccs2)n1	1.7%	-13.9%	2.1%	53.2%	-18.3%	0.3
Cc1ccc(-n2nnnc2SCC(=O)N2Cc3ccccc3CC2C(=O)O)cc1 (configuration not stated)	44.7µM*	-16.2%	-8.8%	44.6%	-14.2%	-5.0
CCOC(=O)c1[nH]c2ccc(OC)cc2c1NC(=O)c1nonc1C	-6.3%	2.0%	-1.2%	21.6%	-13.9%	-5.3
O=C(c1cc(C2CCCCN2S(=O)(=O)c2ccc(F)cc2F)on1)N1CCOCC1 (configuration not stated)	·	·	·	·	-4.6%	0.8
CCc1ccc(NS(=O)(=O)c2[nH]ncc2C(=O)OC)cc1	2.51µM*	?	56.2µM*	18.5%	·	·
COc1cc(NC(=S)NC2CC(C)(C)NC(C)(C)C2)c(OC)cc1Cl	50.1µM*	-30.3%	-17.7%	37.6%	-17.2%	0.0
O=C(O)C1=CC[C@@H](c2ccc(Cl)cc2)N(S(=O)(=O)c2ccc(Cl)cc2)[C@H]1c1cccc(Cl)c1	26.2%[2.33 µM]	-11.4%	-24.1%	33.9%	29.9µM*	-5.8
Cc1ccc(-c2cc(=O)[nH][nH]2)c(C)c1	-6.5%[59 µM]	-4.9%	-19.4%	32.7%	-1.4%	·
COc1ccccc1C(=O)Nc1nc2ccccc2[nH]1	?	4.9%	?	-17.1%[57 µM]	21.2µM*	?
Cc1cc(/C=C2\C(=N)N3N=C(S(C)(=O)=O)SC3=NC2=O)c(C)n1Cc1ccccc1	44.7µM*	-36.7%	?	-18.9%	26.7µM*	-22.4
COc1cccc(-c2nc(N3CCC(C)CC3)c3ccccc3n2)c1O	35.5µM*	?	56.2µM*	-43.6%	-6.1%	12.4
CCC(C(=O)Nc1cc(C)ccc1OC)n1nnc(C(=O)OC)c1C(=O)OC (configuration not stated)	1.6%[59 µM]	2.8%	-13.4%	14.6%	·	·
CCN(C(=O)C1CCCCC1)c1nnc(-c2cccnc2)s1	50.1µM*	?	?	51.8%	-13.8%	-1.6
CCOc1ccc(NS(=O)(=O)c2cccc(C(=O)NCC3(N(C)C)CCCCC3)c2)cc1	-41.7%	-0.6%	-17.9%	35.6%	-2.5%	-0.2
COC(=O)c1sc(N2C(=O)C(O)=C(C(=O)c3ccc(C)o3)C2c2cccs2)nc1C (configuration not stated)	10µM*	-31.1%	?	6.2%	26.7µM*	-29.3
Cc1ccc(S(=O)(=O)NNC(=O)C2CCN(Cc3ccccc3)CC2)cc1	20.7%[59 µM]	-4.6%	79.4µM*	42.9%	-6.1%	-0.9
CCN(CC)Cc1c(C)[nH]c2ccc(NC(C)=O)cc2c1=O	·	·	·	·	4.3%	1.2
Cc1ccccc1OCC(=O)Nc1cc(-c2cccc(Br)c2)nn1-c1ccccc1	-3.2%[59 µM]	-0.3%	-4.2%	29.7%[57 µM]	·	·
CCN(c1ccc(NC(=O)CCNC(=O)c2ccco2)cc1)C(C)C	5.01µM*	-30.0%	-33.8%	-8.3%	-6.2%	1.3
CCOC(=O)CSc1nc2sc3c(c2c(=O)[nH]1)CC(C)(CC)OC3 (configuration not stated)	31.6µM*	3.9%	-7.4%	23.0%	-22.9%	·
O=C1CSC(=S)N1N=Cc1c[nH]c2ccc(Br)cc12	·	·	·	·	-9.2%	-6.7
CN1C(c2ccc(F)cc2)=CS/C1=C(/C#N)c1nnc(N2CCOCC2)n1-c1ccccc1	?	-22.0%	-28.8%	32.4%	-14.1%	1.4
SMILES	G9a block	BAZ2B block	JMJD2A Tudor	HP1b chromo inh	PLK1 PBD block	PI5P4K alpha inh
CCOc1cc(N2CCOCC2)c(OCC)cc1NC(C)C(=O)N1CCC(C)CC1 (configuration not stated)	39.8µM*	-4.5%	?	-5.3%	-11.4%	1.3
C=CCn1c(COc2cccc(C)c2C)nnc1SCC(=O)N1CCN(c2ccccc2)CC1	3.98µM*	?	?	-11.0%	-11.6%	4.1
COc1ccc(CCNCC(=O)Nc2ccc(C)c(S(=O)(=O)N(C)C)c2)cc1	14.1µM*	50.1µM*	0.794µM*	?	-12.5%	2.9
NC(=O)Nc1ccc(Oc2ncc(C(F)(F)F)cc2Cl)cc1	5.2%	-4.0%	?	-10.8%	?	1.0
CS(=O)(=O)N(CC(=O)Nc1cccc(Br)c1)Cc1ccccc1	?	1.5%	-7.5%	49.0%	-17.8%	-0.7
COc1ccc(S(=O)(=O)Nc2c(F)cccc2F)cc1	-4.3%	-14.5%	25.1µM*	50.1µM*	29.9µM*	-17.3
COc1cc(/C=N/N2C(=O)c3ccccc3C2=O)ccc1O	-6.9%[59 µM]	2.2%	-15.0%	16.9%	-6.6%	0.1
Cc1nnc(NC(=O)CCN2C(=O)/C(=C\c3ccccc3)SC2=S)s1	79.4µM*	1.9%	-3.5%	52.2%	-2.6%	-5.5
CCOc1ccc(NC(=O)Nc2ccc3nsnc3c2)cc1	6.0%	-7.8%	-10.3%	29.9%	?	1.4
COc1ccc(C2C(C(=O)/C=C/c3ccco3)=C(O)C(=O)N2CCN2CCOCC2)cc1 (configuration not stated)	?	79.4µM*	-33.6%	17.4%	-19.0%	0.9
Cc1cccc(NC(=O)c2oc3ccc(S(=O)(=O)N(C)C4CCCCC4)cc3c2C)c1C	14.5%[59 µM]	-3.7%	-22.6%	26.1%	·	·
CC(=O)Nc1ccc2nc3c(=O)n(C)c(=O)n(C)c3nc2c1	39.8µM*	?	79.4µM*	-8.6%	?	?
C=C(C)C(=O)Nc1cccc(C2=NOC3(C2)C[C@@H](C(N)=O)N(C(=O)c2ccc(OC)cc2)C3)c1 (some centres not stated)	?	1.78µM*	2.82µM*	3.16µM*	9.47µM*	?
NC(=O)[C@@H]1CCCNc2c(I)cc([N+](=O)[O-])cc2C(=O)N[C@@H](CCC(=O)O)C(=O)N[C@@H](CO)C(=O)N1	35.5µM*	-5.0%	-5.6%	39.5%	-1.0%	5.3
CC1(Cc2ccc(Cl)s2)C(=O)Nc2c(Cl)ccc(Cl)c21 (configuration not stated)	·	·	·	·	-7.4%	3.7
Cc1ccc(-c2csc(N)n2)cc1	·	·	-34.5%	-17.1%	-14.9%	0.9
O=C(NC(=S)Nc1ccc(CN2CCOCC2)cc1)c1ccc([N+](=O)[O-])cc1Cl	50.1µM*	?	-30.8%	-6.9%	-28.7%	-7.2

Source: PubChem BioAssay
